59 molecules from PubChem BioAssay AID1063 (University of Pittsburgh Molecular Library Screening Center, 2008) can be followed below.

Out of some 200,000 compounds screened, about 18,000 (9%) were called active. What follows is part of a selection rich in actives, with near analogues and random picks from the rest. A number with no mark means an inactive call. No stated cut-off is given here; in the data, active means inhibition above about 50%; inactive means the rest.

As a reminder, the inhibition is the relative decrease from the control value, in per cent.

A short description of the assay: Leishmania major promastigote growth inhibition, primary screen (AID 1063).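 Further: promastigotes grown with compound for 44 hours at 28 °C.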 To be noted: Leishmania major promastigotes, resazurin fluorescence viability; at 10 µM; hits give high values. (Alamar Blue is a resazurin reagent that responds to reducing activity.)
Consider `Cc1ccc(SCCC(=O)Nc2cc(C)on2)cc1`, for which the inhibition was -6.06%.

As for `Cc1nc2cc(NCc3cccs3)ccc2n1C`, the inhibition was 9.59%.

Consider `O=C(OCC(=O)N1CCOCC1)c1ccc(N2CCOCC2)c([N+](=O)[O-])c1`, for which the inhibition is 0.36%.

For `O=C(Cc1ccc(S(=O)(=O)N2CCOCC2)s1)NCCC(c1ccccc1)c1ccccc1`, the inhibition is 98.1% (active).

Turning to `CC(NCc1nc2ccccc2n1C)C12CC3CC(CC(C3)C1)C2` (centres undefined), the inhibition was 12.4%.

Consider `COc1ccc(NC(=S)NCC2CCN(c3ccc(OC)cc3)C2)cc1` (centres undefined), for which the inhibition is 74.9% (active).

Consider `Cc1cccc(C(=O)Nc2ccc3c(c2)C(=O)N(CC(C)C)C3=O)c1`, for which the inhibition was -9.76%.

In the case of `O=C(/C=C/c1ccc(Cl)cc1Cl)c1cccnc1`, the inhibition was 100% (active).

For `CC(C)c1nc(N2CCOCC2)c(C#N)c2c1COC(C)(C)C2`, the inhibition is 4.48%.

In the case of `Cc1c(Cl)cccc1NC(=S)N(Cc1ccccc1)Cc1cccnc1`, the inhibition is 90.4% (active).

As to `CC(C)(C)n1nnnc1C(c1cccs1)N(Cc1cccnc1)CC1CCCO1` (centres undefined), the inhibition was 18.7%.

As for `N#Cc1c(N)nc2c(c1N)CC(C(F)(F)F)O2` (centres undefined), the inhibition was 1.43%.

`COc1ccccc1N(C)S(=O)(=O)c1ccc(C(=O)N2CCC(C(N)=O)CC2)cc1`: the inhibition is 3.34%.

Consider `O=[N+]([O-])c1cccc(Nc2c3ccccc3nc3ccccc23)c1`, for which the inhibition is 69.1% (active).

With `COc1ccccc1N(C(=O)Cn1nnc2ccccc21)C(C(=O)NCc1ccco1)c1ccc(C)o1` (centres undefined), the inhibition is -2.13%.

As to `COc1cc(NC(=S)NCc2ccco2)c(OC)cc1Cl`, the inhibition was 7.75%.

Take `C=CCN(CC=C)S(=O)(=O)c1ccc(C(=O)Nc2nc3c(s2)CCc2ccccc2-3)cc1`: the inhibition was 25.3%.

As for `COc1ccc(-c2cc(C(F)(F)F)nc(SCC(=O)Nc3ccc4c(c3)OCO4)n2)cc1OC`, the inhibition was 0.67%.

For the molecule `Cc1cccc(NC(=O)/C(=C\c2ccco2)NC(=O)c2ccccc2)c1`, the inhibition was 3.51%.

With `COc1cccc(-n2c(SCC(=O)c3c[nH]c4ccccc34)nc3ccccc3c2=O)c1`, the inhibition was 92.9% (active).

In the case of `COCCN(C(=O)C(C)C)c1nnc(-c2ccc(C(C)(C)C)cc2)s1`, the inhibition was 8.79%.

Take `CCOC(=O)c1ccc(NC(=O)c2cc(=O)[nH]c3ccccc23)cc1`: the inhibition was -7.03%.

On to `CCOC(=O)C1=C(CNC2CCCCC2)NC(=O)NC1c1cc(C)ccc1C` (centres undefined), for which the inhibition is 47.4%.

Turning to `CC(=O)N/N=C(\C)c1ccc(Br)cc1Br`, the inhibition was -4.52%.

For the molecule `Oc1ccc(/C=N/Nc2ccc(C(F)(F)F)cn2)cc1O`, the inhibition is 95.4% (active).

As to `COC(=O)[C@H](C)NC(=O)Nc1ccc(OC(F)(F)F)cc1`, the inhibition is -4.5%.

As to `CC(C)(C)n1nc2c(c1NC(=O)c1cc3ccccc3o1)CSC2`, the inhibition is 1.01%.

Turning to `Cc1nc([N+](=O)[O-])nn1C12CC3CC(CC(Br)(C3)C1)C2`, the inhibition was 98.2% (active).

`CCOC(=O)C1CCN(C(=O)/C=C/c2cc(OC)c(OC)c(OC)c2)CC1`: the inhibition is 55% (active).

Consider `CS(=O)(=O)N(CC(=O)N1CCN(Cc2ccc3c(c2)OCO3)CC1)c1ccc2c(c1)OCO2`, for which the inhibition is -5.11%.

Take `CCC(C)(C(=O)Nc1ccccc1C)N(C(=O)CNC(C)=O)c1ccc(C)cc1` (centres undefined): the inhibition was -4.62%.

As to `CC1Cc2ccccc2N1C1=CC(=O)CC(C)(C)C1` (centres undefined), the inhibition was 7.71%.

Regarding `CCCNC(=S)N1CCC(NC(=O)C23CC4CC(CC(C4)C2)C3)CC1`, the inhibition is -3.43%.

Regarding `CN(C(=O)COc1ccccc1)c1nnc(-c2ccncc2)s1`, the inhibition was -4.81%.

Regarding `CCNC(=O)CC1C(=O)N(c2ccc(F)cc2)C(=O)N1CCc1sccc1C` (centres undefined), the inhibition is -7.58%.

`Cc1cccc(-n2cc(CN3CCN(C(=O)c4ncn[nH]4)CC3)c(-c3cccc(F)c3)n2)c1`: the inhibition was 89.9% (active).

Turning to `c1ccc(Cc2cc[n+](Cc3ccccc3)cc2)cc1`, the inhibition was 52% (active).

Regarding `COCc1c(C(=O)N/N=C/C2CC=CCC2)nnn1-c1nonc1N` (centres undefined), the inhibition was -6.32%.

As to `COc1cccc(CNn2cn[nH]c2=S)c1OCc1ccccc1`, the inhibition is 15.9%.

Consider `COc1ccc(Nc2nc(-c3ccccc3)cs2)cc1`, for which the inhibition is -2.02%.

On to `O=C(c1cccc([N+](=O)[O-])c1)N1CCN(C(=O)c2ccco2)CC1`, for which the inhibition was 0.98%.

Turning to `NS(=O)(=O)c1ccc(NC(=O)COC(=O)CCc2c[nH]c3ccccc23)cc1`, the inhibition is -4.64%.

Turning to `Cc1ccc(S(=O)(=O)CC(=O)Nc2c(C)n(C)n(-c3ccccc3)c2=O)cc1`, the inhibition is 2.54%.

For `CC(C)CCNC(=O)c1cccnc1Sc1ccccc1`, the inhibition is 32.8%.

As to `O=C(CSc1nnc2ccc(-c3ccncc3)nn12)N1CCCCC1`, the inhibition was 20.4%.

For `C=CCN(CC=C)C(=O)COC(=O)c1n[nH]c2ccccc12`, the inhibition is 1.59%.

As for `CN(C)S(=O)(=O)c1ccc(NC(=O)N2CCOCC2)cc1`, the inhibition was -2.72%.

As for `CSc1ncccc1C(=O)Nc1nc2ccc(F)cc2s1`, the inhibition was 28.5%.

On to `Cc1c(/C=N\NC(=O)c2cc3ccccc3o2)c2ccccc2n1C`, for which the inhibition was 9.72%.

With `CCOC(=O)N1CCC(=NNC(N)=O)CC1`, the inhibition is -11.1%.

On to `O=C(NCc1ccc2c(c1)OCO2)c1ccc2c(c1)C(=O)N(CC1CCCO1)C2=O` (centres undefined), for which the inhibition is -1.97%.

Regarding `NNC(=O)C1CC(O)CN1S(=O)(=O)c1ccc(Cl)cc1` (centres undefined), the inhibition was 4%.

As for `Cc1ccc(NC(=O)CSc2nnc(COc3ccccc3C)o2)cc1`, the inhibition was -2.82%.

As for `O=C(c1ccc(C(F)(F)F)cc1)C1CCCN(C(=O)c2csnn2)C1` (centres undefined), the inhibition is -5.59%.

`CC(C)Oc1ccc(CCc2nnc(SCC(=O)O)n2-c2ccccc2)cc1`: the inhibition is -8.77%.

As for `CCC(C)(C)NC(=O)CN(C(=O)CCC(=O)Nc1cc(C)ccn1)c1ccc2c(c1)OCCO2`, the inhibition was -0.92%.

On to `CN1CCN(C(c2cc3cc4c(cc3[nH]c2=O)OCCO4)c2nnnn2C2CCCC2)CC1` (centres undefined), for which the inhibition was -6.88%.

Take `CN1C=CC=C/C1=C1\SC(=S)N(Cc2ccccc2)C1=O`: the inhibition was -0.34%.

Take `CCOc1ccc(NC(=O)CCC(=O)n2nc(C)cc2C)cc1`: the inhibition was -2.57%.
